From the supplement of paper PMC11732987, “Enantioselective OTUD7B fragment discovery through chemoproteomics screening and high-throughput optimisation” (Communications Chemistry, 2025)

Experiments:
Assay in all cases: log2 ratio of Biotin-Ahx-Ub-VS probe labelling (fragment/DMSO); higher = less target engagement (more negative = stronger competition), active = hit call of the paper (q ≤ 0.05, log2 ratio ≤ -1)
Details in all cases: compound concentration: 200 uM; treatment time: 3 h
USP42 = biological target: T1, USP42 (UniProt Q9H9J4)
T1 sequence (whole entry): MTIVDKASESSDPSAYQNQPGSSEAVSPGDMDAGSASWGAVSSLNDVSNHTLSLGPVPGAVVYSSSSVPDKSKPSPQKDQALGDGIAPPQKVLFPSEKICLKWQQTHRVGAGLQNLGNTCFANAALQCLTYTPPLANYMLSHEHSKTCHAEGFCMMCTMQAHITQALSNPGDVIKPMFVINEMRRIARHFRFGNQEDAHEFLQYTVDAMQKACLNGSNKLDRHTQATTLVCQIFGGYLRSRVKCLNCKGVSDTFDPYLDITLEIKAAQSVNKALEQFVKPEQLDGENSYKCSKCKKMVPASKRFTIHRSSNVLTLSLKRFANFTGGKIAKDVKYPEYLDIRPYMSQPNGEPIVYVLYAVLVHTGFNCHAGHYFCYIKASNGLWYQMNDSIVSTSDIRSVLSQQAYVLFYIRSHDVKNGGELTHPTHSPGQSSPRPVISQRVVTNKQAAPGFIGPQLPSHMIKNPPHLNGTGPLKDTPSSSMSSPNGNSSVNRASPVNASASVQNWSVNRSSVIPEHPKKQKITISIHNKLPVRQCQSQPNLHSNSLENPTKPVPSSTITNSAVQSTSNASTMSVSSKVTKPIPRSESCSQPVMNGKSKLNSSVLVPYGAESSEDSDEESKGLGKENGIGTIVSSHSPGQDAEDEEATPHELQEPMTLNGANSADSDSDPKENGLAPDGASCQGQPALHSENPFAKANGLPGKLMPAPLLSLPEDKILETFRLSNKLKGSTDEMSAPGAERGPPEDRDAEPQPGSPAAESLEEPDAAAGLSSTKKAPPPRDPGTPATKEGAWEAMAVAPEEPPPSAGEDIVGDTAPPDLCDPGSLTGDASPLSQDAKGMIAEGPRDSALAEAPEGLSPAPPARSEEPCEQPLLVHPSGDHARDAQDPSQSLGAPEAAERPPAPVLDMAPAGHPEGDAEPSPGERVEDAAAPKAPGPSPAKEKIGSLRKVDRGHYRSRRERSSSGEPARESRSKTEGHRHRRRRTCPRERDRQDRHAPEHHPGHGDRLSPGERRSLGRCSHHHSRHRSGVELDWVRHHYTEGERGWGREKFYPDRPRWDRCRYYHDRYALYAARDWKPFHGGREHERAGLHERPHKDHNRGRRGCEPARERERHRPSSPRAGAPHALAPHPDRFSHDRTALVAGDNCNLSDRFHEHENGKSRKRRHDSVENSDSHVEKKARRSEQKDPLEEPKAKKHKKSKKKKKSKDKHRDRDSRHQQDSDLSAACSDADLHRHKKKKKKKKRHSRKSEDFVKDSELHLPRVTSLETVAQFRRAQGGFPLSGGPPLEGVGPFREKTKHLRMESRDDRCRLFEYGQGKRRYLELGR
In short: (§1)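 Labelling with Biotin-Ahx-Ub-VS (0.5 µM final, 1 h) followed a 3 h triplicate treatment of HEK293T lysate (495 µg per sample, Tris/CHAPS/IGEPAL buffer with protease inhibitors) with fragment at 200 µM or vehicle. Labelled DUBs were NeutrAvidin-enriched, digested with LysC and trypsin, and run by diaPASEF LC-MS/MS. The values, average log2 fragment/vehicle ratios by unpaired t-test, come from global-median-normalised Spectronaut label-free quantities. Proteins with ≥2 unique peptides were used.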

USP46 = USP46 (UniProt P62068)
USP46, sequence (P62068 whole entry): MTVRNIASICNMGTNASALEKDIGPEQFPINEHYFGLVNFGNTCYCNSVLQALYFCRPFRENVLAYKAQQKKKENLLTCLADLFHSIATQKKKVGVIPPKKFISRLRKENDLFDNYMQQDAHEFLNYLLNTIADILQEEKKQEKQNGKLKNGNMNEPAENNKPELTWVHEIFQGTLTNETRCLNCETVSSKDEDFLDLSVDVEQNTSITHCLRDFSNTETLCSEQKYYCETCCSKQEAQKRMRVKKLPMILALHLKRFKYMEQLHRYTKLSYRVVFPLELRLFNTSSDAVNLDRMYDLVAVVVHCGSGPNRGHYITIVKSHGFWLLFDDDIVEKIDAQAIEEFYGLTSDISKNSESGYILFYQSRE
In short: as §1

USP47 = biological target: T2, USP47 (UniProt Q96K76)
T2 sequence (whole entry): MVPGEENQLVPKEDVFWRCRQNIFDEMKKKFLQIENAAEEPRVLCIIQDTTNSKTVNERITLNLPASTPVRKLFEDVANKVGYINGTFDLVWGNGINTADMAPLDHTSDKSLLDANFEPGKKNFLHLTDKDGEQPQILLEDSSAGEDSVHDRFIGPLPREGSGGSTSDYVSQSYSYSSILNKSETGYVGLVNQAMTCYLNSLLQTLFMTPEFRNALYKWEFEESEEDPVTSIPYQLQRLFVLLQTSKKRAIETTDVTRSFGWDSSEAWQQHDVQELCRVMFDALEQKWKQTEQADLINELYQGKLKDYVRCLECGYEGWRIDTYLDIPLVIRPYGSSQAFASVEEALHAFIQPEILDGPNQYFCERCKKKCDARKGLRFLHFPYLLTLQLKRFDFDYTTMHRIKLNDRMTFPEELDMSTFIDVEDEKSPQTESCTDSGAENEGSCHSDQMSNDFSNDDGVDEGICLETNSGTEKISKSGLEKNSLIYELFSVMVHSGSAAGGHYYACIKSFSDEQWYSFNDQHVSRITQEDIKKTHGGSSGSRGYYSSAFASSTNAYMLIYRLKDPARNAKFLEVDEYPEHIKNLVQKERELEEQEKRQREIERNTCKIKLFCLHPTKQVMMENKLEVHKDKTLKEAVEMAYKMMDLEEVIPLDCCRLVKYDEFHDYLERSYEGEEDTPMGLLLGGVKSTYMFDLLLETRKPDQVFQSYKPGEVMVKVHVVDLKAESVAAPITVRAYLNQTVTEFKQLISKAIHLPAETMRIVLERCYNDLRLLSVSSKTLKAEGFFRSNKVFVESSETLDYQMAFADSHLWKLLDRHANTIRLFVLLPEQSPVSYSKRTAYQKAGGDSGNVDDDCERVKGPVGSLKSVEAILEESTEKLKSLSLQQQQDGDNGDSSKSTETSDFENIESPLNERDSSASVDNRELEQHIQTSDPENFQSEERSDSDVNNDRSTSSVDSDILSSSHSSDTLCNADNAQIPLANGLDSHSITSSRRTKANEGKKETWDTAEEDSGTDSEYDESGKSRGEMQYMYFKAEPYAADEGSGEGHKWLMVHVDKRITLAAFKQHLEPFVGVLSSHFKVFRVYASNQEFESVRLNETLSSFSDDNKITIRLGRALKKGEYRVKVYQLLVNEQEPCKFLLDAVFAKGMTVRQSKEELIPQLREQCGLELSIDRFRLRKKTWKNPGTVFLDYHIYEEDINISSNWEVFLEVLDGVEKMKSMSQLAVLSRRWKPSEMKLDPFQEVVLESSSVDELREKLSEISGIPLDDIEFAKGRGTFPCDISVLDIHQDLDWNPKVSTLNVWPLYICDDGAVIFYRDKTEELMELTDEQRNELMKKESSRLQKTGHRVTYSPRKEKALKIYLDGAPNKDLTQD
In short: as §1

USP48 = biological target: T3, USP48 (UniProt Q86UV5)
T3 sequence (whole entry): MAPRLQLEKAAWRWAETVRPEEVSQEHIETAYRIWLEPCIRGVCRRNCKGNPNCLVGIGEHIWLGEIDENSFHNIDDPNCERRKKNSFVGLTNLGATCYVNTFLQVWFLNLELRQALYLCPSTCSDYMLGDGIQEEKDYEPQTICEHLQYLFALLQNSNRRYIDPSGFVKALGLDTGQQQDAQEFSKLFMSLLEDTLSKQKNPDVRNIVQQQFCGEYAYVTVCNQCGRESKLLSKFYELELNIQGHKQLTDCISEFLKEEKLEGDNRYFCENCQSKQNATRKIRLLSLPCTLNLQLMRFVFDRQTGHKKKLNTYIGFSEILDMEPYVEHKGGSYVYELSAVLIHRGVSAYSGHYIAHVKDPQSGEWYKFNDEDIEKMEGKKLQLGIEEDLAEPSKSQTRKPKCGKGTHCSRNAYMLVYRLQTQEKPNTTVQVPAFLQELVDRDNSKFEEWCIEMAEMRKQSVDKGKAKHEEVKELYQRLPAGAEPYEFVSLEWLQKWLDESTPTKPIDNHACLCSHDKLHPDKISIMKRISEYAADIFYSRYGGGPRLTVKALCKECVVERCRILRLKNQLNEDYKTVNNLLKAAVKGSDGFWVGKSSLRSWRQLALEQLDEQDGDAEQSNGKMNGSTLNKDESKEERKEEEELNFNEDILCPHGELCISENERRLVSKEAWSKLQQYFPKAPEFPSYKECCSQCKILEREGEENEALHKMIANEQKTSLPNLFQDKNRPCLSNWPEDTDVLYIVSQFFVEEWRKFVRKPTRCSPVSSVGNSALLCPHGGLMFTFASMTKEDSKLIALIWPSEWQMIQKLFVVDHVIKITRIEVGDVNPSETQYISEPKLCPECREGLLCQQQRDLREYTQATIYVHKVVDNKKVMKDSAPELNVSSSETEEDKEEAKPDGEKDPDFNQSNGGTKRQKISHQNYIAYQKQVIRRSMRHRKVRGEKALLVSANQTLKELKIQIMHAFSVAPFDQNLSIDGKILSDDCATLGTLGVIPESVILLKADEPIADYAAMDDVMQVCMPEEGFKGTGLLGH
In short: as §1

USP5 = biological target: T4, USP5 (UniProt P45974)
T4 sequence (whole entry): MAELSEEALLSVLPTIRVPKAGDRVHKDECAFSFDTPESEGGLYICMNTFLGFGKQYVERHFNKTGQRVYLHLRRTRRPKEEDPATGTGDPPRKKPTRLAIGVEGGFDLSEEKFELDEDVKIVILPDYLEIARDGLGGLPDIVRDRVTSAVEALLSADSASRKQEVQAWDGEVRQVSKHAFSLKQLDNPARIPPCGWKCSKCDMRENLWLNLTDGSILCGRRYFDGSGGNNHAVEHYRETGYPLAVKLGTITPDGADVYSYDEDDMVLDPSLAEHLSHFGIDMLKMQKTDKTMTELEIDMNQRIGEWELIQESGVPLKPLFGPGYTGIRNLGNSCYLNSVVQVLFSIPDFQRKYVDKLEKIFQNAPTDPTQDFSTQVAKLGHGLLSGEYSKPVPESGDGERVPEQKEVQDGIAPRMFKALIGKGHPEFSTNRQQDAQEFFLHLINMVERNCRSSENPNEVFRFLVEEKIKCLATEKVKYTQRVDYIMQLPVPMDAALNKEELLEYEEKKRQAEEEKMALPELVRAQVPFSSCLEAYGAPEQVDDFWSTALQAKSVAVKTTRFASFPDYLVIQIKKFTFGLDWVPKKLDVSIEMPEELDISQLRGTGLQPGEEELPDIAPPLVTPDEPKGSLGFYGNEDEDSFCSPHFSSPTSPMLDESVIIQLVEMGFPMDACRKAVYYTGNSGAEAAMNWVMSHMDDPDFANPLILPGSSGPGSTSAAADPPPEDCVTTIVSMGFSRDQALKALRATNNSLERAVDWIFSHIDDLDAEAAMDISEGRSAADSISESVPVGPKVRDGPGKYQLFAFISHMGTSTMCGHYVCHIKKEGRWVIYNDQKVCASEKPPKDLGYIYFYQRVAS
In short: as §1

USP54 = USP54 (UniProt Q70EL1)
USP54, sequence (Q70EL1 whole entry): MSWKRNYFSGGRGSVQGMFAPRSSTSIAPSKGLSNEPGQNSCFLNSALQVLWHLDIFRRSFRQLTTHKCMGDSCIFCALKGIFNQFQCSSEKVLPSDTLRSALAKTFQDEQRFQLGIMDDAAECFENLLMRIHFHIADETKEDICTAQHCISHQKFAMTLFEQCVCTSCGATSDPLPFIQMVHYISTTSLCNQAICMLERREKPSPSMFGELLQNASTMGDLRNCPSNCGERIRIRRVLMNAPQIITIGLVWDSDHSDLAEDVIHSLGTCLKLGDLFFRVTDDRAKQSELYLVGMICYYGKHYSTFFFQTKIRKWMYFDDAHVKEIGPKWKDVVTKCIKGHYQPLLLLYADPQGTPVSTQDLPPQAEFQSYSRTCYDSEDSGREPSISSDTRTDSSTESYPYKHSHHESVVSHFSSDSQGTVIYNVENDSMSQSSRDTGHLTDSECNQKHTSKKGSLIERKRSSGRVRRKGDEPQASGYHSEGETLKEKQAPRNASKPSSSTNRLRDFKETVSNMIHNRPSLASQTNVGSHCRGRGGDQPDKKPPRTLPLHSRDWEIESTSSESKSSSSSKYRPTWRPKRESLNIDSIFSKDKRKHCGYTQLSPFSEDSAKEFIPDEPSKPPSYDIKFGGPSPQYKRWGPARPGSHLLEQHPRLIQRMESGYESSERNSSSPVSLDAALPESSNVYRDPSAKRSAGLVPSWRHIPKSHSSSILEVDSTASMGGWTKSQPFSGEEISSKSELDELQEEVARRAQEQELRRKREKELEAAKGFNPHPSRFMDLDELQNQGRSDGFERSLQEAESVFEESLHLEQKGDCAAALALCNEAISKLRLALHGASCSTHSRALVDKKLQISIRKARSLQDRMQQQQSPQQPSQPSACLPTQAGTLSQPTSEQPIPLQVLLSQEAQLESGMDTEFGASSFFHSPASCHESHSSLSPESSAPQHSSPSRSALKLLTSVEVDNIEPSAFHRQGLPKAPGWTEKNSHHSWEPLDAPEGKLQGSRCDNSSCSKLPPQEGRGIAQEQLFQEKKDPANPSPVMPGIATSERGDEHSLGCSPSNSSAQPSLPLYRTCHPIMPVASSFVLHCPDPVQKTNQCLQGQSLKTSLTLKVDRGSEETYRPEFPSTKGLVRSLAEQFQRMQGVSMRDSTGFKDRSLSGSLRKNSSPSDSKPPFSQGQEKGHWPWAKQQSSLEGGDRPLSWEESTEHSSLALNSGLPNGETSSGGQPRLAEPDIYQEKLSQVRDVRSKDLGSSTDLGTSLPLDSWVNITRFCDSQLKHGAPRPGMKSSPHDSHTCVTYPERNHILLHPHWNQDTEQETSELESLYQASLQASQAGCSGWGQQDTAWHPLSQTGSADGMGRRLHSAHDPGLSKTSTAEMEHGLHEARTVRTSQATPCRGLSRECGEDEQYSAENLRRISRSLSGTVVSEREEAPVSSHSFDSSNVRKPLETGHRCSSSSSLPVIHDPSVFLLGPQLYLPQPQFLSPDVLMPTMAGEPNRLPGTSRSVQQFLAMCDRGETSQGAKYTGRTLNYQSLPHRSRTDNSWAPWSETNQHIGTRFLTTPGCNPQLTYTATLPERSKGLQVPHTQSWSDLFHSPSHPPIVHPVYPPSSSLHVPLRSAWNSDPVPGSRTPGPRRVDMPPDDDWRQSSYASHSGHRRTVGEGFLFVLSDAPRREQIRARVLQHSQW
In short: as §1

USP7 = USP7 (UniProt Q93009)
USP7, sequence (Q93009 whole entry, looked up): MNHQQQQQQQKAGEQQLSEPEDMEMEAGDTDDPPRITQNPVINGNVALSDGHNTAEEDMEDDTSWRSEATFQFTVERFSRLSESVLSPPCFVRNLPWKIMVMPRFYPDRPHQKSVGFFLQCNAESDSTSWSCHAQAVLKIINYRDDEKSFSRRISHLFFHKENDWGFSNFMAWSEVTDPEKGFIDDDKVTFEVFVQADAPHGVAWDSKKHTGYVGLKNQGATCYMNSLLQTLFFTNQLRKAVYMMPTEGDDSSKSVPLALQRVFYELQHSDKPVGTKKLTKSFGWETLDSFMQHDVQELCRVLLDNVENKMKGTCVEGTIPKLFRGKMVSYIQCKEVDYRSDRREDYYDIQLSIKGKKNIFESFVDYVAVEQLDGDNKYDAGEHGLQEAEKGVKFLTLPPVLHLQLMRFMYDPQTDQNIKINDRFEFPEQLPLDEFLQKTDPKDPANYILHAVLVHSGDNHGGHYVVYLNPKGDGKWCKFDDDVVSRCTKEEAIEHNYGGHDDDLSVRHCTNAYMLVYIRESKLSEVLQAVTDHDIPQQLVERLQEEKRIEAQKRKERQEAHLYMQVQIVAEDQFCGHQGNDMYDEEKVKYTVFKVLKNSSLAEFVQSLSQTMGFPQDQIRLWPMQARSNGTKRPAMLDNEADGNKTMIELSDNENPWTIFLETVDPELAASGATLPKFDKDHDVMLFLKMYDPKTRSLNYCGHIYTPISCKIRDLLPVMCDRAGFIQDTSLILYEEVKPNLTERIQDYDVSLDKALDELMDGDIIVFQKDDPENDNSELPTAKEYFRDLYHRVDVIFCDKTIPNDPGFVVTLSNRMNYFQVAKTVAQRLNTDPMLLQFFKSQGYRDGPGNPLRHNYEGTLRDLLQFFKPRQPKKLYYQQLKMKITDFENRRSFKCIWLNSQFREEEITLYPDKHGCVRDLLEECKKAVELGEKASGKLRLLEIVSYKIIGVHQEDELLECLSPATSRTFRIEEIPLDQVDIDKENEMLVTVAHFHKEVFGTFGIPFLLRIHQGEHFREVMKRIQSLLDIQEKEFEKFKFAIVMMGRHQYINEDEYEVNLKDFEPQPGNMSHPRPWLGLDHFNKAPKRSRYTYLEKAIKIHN
In short: as §1

USP8 = biological target: T5, USP8 (UniProt P40818)
T5 sequence (whole entry): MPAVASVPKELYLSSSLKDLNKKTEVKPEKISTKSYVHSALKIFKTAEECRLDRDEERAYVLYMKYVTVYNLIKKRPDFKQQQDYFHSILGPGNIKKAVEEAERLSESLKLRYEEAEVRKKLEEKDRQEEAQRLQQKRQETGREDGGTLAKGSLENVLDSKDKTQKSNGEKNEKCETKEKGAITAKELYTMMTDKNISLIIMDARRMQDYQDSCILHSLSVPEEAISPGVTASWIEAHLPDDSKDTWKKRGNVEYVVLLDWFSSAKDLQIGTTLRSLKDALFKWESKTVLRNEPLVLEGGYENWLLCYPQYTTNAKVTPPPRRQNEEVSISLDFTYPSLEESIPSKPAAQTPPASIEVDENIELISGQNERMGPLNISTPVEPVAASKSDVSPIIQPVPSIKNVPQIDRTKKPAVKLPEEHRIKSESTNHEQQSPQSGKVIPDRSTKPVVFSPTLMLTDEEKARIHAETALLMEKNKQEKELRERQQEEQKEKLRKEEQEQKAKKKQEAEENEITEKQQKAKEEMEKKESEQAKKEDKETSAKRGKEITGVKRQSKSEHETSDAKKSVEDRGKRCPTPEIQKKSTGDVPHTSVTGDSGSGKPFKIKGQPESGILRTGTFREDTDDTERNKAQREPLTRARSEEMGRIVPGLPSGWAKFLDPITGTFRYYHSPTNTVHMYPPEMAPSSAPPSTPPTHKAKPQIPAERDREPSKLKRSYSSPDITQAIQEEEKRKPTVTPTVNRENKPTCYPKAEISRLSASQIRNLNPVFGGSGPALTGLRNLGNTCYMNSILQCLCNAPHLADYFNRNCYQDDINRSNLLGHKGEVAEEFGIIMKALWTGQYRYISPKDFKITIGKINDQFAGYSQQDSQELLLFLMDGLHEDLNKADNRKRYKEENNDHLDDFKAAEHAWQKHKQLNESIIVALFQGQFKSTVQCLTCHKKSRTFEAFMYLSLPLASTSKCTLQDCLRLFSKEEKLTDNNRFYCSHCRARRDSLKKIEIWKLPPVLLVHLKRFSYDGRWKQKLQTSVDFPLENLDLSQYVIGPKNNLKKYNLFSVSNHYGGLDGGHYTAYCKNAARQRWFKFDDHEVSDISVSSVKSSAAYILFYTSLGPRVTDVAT
In short: as §1

USP9X = USP9X (UniProt Q93008)
In short: as §1

UniProt O00487 = biological target: UniProt O00487
UniProt O00487, sequence (O00487 whole entry): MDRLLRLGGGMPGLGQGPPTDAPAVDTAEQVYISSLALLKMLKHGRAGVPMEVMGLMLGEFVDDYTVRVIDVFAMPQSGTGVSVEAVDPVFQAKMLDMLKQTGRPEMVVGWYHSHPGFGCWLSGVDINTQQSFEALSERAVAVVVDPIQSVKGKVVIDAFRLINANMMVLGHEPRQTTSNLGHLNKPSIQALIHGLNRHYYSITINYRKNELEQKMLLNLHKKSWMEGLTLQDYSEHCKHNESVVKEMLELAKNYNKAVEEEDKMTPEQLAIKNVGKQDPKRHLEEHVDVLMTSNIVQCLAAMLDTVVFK
In short: as §1

Measured: log2 ratio of Biotin-Ahx-Ub-VS probe labelling

Cc1c(NC(=O)CCl)c(=O)n(-c2ccccc2)n1C
inactive: USP42 0.238 | USP46 0.0574 | USP47 -0.882 | USP48 -0.0273 | USP5 -0.287 | USP54 0.0174 | USP7 -0.431 | USP8 0.0124 | USP9X 0.00112 | UniProt O00487 -0.111
